Where “and” joins values, the source holds several entries; their conditions need not be identical. Equal values may be shown once. The campaign covered roughly 5,500 compounds. About 2,000 (36%) were called active. Roughly 18% stayed inconclusive and do not appear here. Rule as the data show it: active = normalized growth mostly below about 0.91 (no sharp cut-off); inconclusive = no clear call, values can overlap the other calls; inactive = mostly above about 0.92. The list shows a part of the results.
Experiment: chemical genetic growth profiling, strain panel (AID 1159580);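 also: tested at 20 µM; growth read once vehicle control cultures reached saturation at 30 °C; 1 = growth at the plate median or of vehicle wells; lower values mean less growth of the strain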
Settings: S. cerevisiae deletion strains, growth OD

Measured: normalized growth

CCCNC(=O)NS(=O)(=O)c1ccc(Cl)cc1
inactive: locus YAL013W, strain DEP1, active compounds read low 1.01 and 0.978 | locus YAL021C, strain ccr4, active compounds read low 1.02 | locus YAL026C, strain drs2, active compounds read low 1.01 | locus YAL030W, strain snc1, active compounds read low 1.01 | locus YAL040C, strain CLN3, active compounds read low 1.09 | locus YBL061C, strain skt5, active compounds read low 1.01 | locus YBR009C, strain hhf1, active compounds read low 1.02 | locus YBR021W, strain FUR4, active compounds read low 1.03 | locus YBR023C, strain chs3, active compounds read low 1.02 | locus YBR171W, strain sec66, active compounds read low 1.01 | locus YBR229C, strain ROT2, active compounds read low 0.993 | locus YBR231C, strain swc5, active compounds read low 1.01 | locus YBR279W, strain paf1, active compounds read low 1.01 | locus YCL011C, strain gbp2, active compounds read low 1 | locus YCL016C, strain dcc1, active compounds read low 1.01 | locus YCL029C, strain bik1, active compounds read low 1.01 | locus YCL061C, strain MRC1 (second series), active compounds read low 0.997 | locus YCL069W, strain vba3, active compounds read low 1.01 | locus YCR088W, strain abp1, active compounds read low 0.996 | locus YDL005C, strain med2, active compounds read low 1.01 | locus YDL035C, strain GPR1, active compounds read low 1 | locus YDL040C, strain nat1, active compounds read low 1.01 | locus YDL074C, strain BRE1, active compounds read low 1.01 | locus YDL101C, strain DUN1, active compounds read low 1.03 | locus YDL134C, strain PPH21, active compounds read low 1 | locus YDL185W, strain tfp1, active compounds read low 1 | locus YDL192W, strain arf1, active compounds read low 1.03 | locus YDR001C, strain nth1, active compounds read low 1.01 | locus YDR069C, strain doa4, active compounds read low 1.03 | locus YDR101C, strain arx1, active compounds read low 1.01 | locus YDR137W, strain rgp1, active compounds read low 0.994 | locus YDR150W, strain NUM1, active compounds read low 0.986 and 1 | locus YDR159W, strain sac3, active compounds read low 1.01 | locus YDR162C, strain NBP2, active compounds read low 0.984 | locus YDR195W, strain ref2 1.03 | locus YDR297W, strain sur2, active compounds read low 1.02 | locus YDR318W, strain mcm21, active compounds read low 1.01 | locus YDR334W, strain swr1, active compounds read low 1.01 | locus YDR335W, strain msn5, active compounds read low 1.02 | locus YDR363W, strain ESC2, active compounds read low 0.97 | locus YDR388W, active compounds read low 1.01 | locus YDR392W, strain spt3, active compounds read low 1 | locus YDR502C, strain sam2, active compounds read low 1.05 | locus YEL003W, strain gim4, active compounds read low 1.02 | locus YEL037C, strain rad23, active compounds read low 1.01 | locus YEL061C, strain CIN8 (second series), active compounds read low 1.02 | locus YEL061C, strain CIN8, active compounds read low 0.997 | locus YER002W, strain NOP16, active compounds read low 1.01 | locus YER015W, strain faa2, active compounds read low 1.02 | locus YER016W, strain bim1, active compounds read low 0.989 | locus YER110C, active compounds read low 0.998 | locus YER111C, strain swi4, active compounds read low 1.02 | locus YER155C, strain BEM2 (second series), active compounds read low 1.03 | locus YER155C, strain BEM2, active compounds read low 1.01 | locus YER167W, strain BCK2, active compounds read low 1 | locus YFR010W, strain ubp6, active compounds read low 1.04 | locus YGL078C, strain dbp3, active compounds read low 1.02 | locus YGL167C, strain pmr1, active compounds read low 0.991 | locus YGL173C, strain kem1, active compounds read low 1.02 | locus YGL227W, strain vid30, active compounds read low 1.02 | locus YGL240W, strain doc1, active compounds read low 1.03 | locus YGL248W, strain PDE1, active compounds read low 1.03 | locus YGL253W, strain hxk2, active compounds read low 1.01 | locus YGR135W, strain pre9, active compounds read low 1.05 | locus YGR229C, strain SMI1, active compounds read low 0.994 | locus YGR252W, strain gcn5, active compounds read low 1.07 | locus YHR013C, strain ard1, active compounds read low 1.05 | locus YHR027C, strain rpn1, active compounds read low 1.01 | locus YHR030C, strain SLT2, active compounds read low 0.991 and 1.01 | locus YHR079C, strain IRE1 (second series), active compounds read low 1.01 | locus YHR079C, strain IRE1, active compounds read low 0.986 | locus YHR094C, strain hxt1, active compounds read low 1.01 | locus YHR129C, strain ARP1, active compounds read low 1.01 | locus YHR142W, strain chs7, active compounds read low 1.04 | locus YHR200W, strain rpn10, active compounds read low 1.01 | locus YIL066C, strain RNR3, active compounds read low 0.998 | locus YIL073C, strain SPO22, active compounds read low 1.02 | locus YIL125W, strain kgd1, active compounds read low 0.997 | locus YIR030C, strain dcg1, active compounds read low 0.997 | locus YJL092W, strain hpr5, active compounds read low 1 | locus YJL095W, strain BCK1 (second series), active compounds read low 1.02 | locus YJL095W, strain BCK1, active compounds read low 1.05 and 0.979 | locus YJL115W, strain asf1, active compounds read low 1.02 | locus YJL129C, strain trk1, active compounds read low 1.02 | locus YJL134W, strain LCB3, active compounds read low 0.996 | locus YJL154C, strain vps35, active compounds read low 1.01 | locus YJL164C, strain tpk1, active compounds read low 1.01 | locus YJL166W, strain qcr8, active compounds read low 1.01 | locus YJL168C, strain set2, active compounds read low 1.01 | locus YJL187C, strain SWE1 (second series), active compounds read low 1.03 | locus YJR043C, strain POL32, active compounds read low 1 | locus YJR066W, strain TOR1, active compounds read low 0.983 | locus YKL009W, strain mrt4, active compounds read low 1.01 | locus YKL068W, active compounds read low 0.984 | locus YKL085W, strain MDH1 (second series), active compounds read low 0.979 | locus YKL085W, strain MDH1, active compounds read low 0.979 | locus YKL160W, strain elf1, active compounds read low 1.02 | locus YKR001C, strain vps1, active compounds read low 0.992 | locus YKR026C, strain gcn3, active compounds read low 0.99 | locus YKR091W, strain srl3, active compounds read low 1.01 | locus YLL001W, strain dnm1, active compounds read low 1.01 | locus YLL026W, active compounds read low 1.02 | locus YLL041C, strain sdh2, active compounds read low 0.991 | locus YLR027C, strain aat2, active compounds read low 1.01 | locus YLR039C, strain RIC1, active compounds read low 0.967 | locus YLR058C, strain SHM2, active compounds read low 1.02 | locus YLR102C, strain apc9, active compounds read low 1 | locus YLR113W, strain HOG1, active compounds read low 0.99 | locus YLR221C, strain rsa3, active compounds read low 1 | locus YLR258W, strain gsy2, active compounds read low 1.01 | locus YLR262C, strain YPT6 (second series), active compounds read low 1 | locus YLR262C, strain YPT6, active compounds read low 0.977 | locus YLR268W, strain sec22, active compounds read low 1.01 | locus YLR320W, strain mms22, active compounds read low 1.02 | locus YLR330W, strain CHS5, active compounds read low 1 | locus YLR342W, strain FKS1 (second series), active compounds read low 0.984 | locus YLR342W, strain FKS1, active compounds read low 1.02 | locus YLR357W, strain rsc2, active compounds read low 1.03 | locus YLR370C, strain arc18, active compounds read low 1.02 | locus YLR371W, strain rom2, active compounds read low 0.997 | locus YLR384C, strain iki3, active compounds read low 1.03 | locus YLR418C, strain cdc73, active compounds read low 1.08 | locus YML016C, strain PPZ1, active compounds read low 0.997 | locus YML032C, strain rad52, active compounds read low 0.996 | locus YML120C, strain ndi1, active compounds read low 1.02 | locus YML124C, strain tub3, active compounds read low 0.997 | locus YMR058W, strain fet3, active compounds read low 1 | locus YMR078C, strain ctf18, active compounds read low 1 | locus YMR125W, strain sto1, active compounds read low 1 | locus YMR129W, active compounds read low 1.01 | locus YMR205C, strain PFK2, active compounds read low 1.02 | locus YMR223W, strain ubp8, active compounds read low 1.03 | locus YMR231W, strain pep5, active compounds read low 1.01 | locus YMR263W, strain SAP30, active compounds read low 0.991 | locus YMR307W, strain GAS1, active compounds read low 1.09 | locus YNL067W, strain RPL9B, active compounds read low 1.03 | locus YNL071W, strain lat1, active compounds read low 1.03 | locus YNL128W, strain TEP1, active compounds read low 1.01 | locus YNL153C, strain GIM3, active compounds read low 1.02 and 1.01 | locus YNL175C, strain NOP13, active compounds read low 1.02 | locus YNL183C, strain NPR1, active compounds read low 0.935 | locus YNL197C, strain WHI3, active compounds read low 1.02 | locus YNL209W, strain ssb2, active compounds read low 1 | locus YNL224C, strain SQS1, active compounds read low 0.983 | locus YNL233W, strain BNI4, active compounds read low 1.02 | locus YNL248C, strain rpa49, active compounds read low 1.09 | locus YNL250W, strain rad50, active compounds read low 1 | locus YNL271C, strain bni1, active compounds read low 1.01 | locus YNL298W, strain CLA4, active compounds read low 0.99 | locus YNL307C, strain MCK1, active compounds read low 1.01 | locus YNL322C, strain KRE1 (second series), active compounds read low 1 | locus YNL322C, strain KRE1, active compounds read low 0.988 | locus YNR049C, strain mso1, active compounds read low 1.02 | locus YNR052C, strain pop2, active compounds read low 1.01 | locus YOL012C, strain htz1 0.677 | locus YOL147C, strain pex11, active compounds read low 0.996 | locus YOR001W, strain rrp6, active compounds read low 1.02 | locus YOR061W, strain CKA2, active compounds read low 1.01 | locus YOR069W, strain VPS5, active compounds read low 0.992 | locus YOR070C, strain gyp1, active compounds read low 1.01 | locus YOR080W, strain dia2, active compounds read low 1.03 | locus YOR083W, strain WHI5 (second series), active compounds read low 0.985 | locus YOR083W, strain WHI5, active compounds read low 1.01 | locus YOR106W, strain vam3, active compounds read low 1.01 | locus YOR136W, strain idh2, active compounds read low 1 | locus YOR144C, strain elg1, active compounds read low 1.01 | locus YOR184W, strain ser1, active compounds read low 1.01 | locus YOR231W, strain MKK1, active compounds read low 0.971 | locus YOR265W, strain rbl2, active compounds read low 1.01 | locus YOR270C, strain vph1, active compounds read low 1.01 | locus YOR290C, strain snf2, active compounds read low 1.02 | locus YOR316C, strain cot1, active compounds read low 1 | locus YPL051W, strain arl3, active compounds read low 1.02 | locus YPL078C, strain atp4, active compounds read low 1.02 | locus YPL106C, strain sse1, active compounds read low 1.03 | locus YPL240C, strain hsp82, active compounds read low 1.01 | locus YPL241C, strain CIN2, active compounds read low 0.997 | locus YPL256C, strain CLN2, active compounds read low 0.975 | locus YPR119W, strain clb2, active compounds read low 0.999 | locus YPR141C, strain kar3, active compounds read low 1 | locus YPR163C, strain tif3, active compounds read low 1 | locus YPR167C, strain met16, active compounds read low 1 | strain wtn01, active compounds read low 1.01
